Measured values reported in PubChem BioAssay (NCATS).
Several values for one entry are separate records, joined by “and”; a condition that tells them apart may be missing. Equal values may be shown once. Values without a mark were called inactive. Results filed as inconclusive are left out. Where a call stands in place of a potency, no number is given. Activity calls are given as the source filed them. Unless noted, calls follow the shape of the dose curve; as a rule, active = well fitted curve in the direction sought with a large enough effect; inconclusive = small, poorly fitted or top-dose-only effect, or another doubt; inactive = no such curve, though single readings can be large; an effect the other way counts as inactive or inconclusive.

Tests used:
[1] = Cell Viability - BJ (AID 421; calls by dose curve;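 also: potency is read from the fitted curve at half-maximal effect; cells exposed to compound for 40 hours at 37 °C before readout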); conditions: BJ fibroblast viability, qHTS
In short: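 Cytotoxicity in human BJ foreskin fibroblasts is scored as loss of cellular ATP after a 40-hour exposure, measured by luciferase luminescence. Controls are DMSO and 100 uM tamoxifen.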

[2] = Cell Viability - MRC5 (AID 434; calls by dose curve;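 also: potency is read from the fitted curve at half-maximal effect; cells exposed to compound for 40 hours at 37 °C; potency reflects cytotoxicity seen as loss of intracellular ATP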); conditions: MRC5 lung fibroblast viability, qHTS
In short: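 ATP luminescence read-out (CellTiter-Glo, 20 min RT) after 40 hr, 37 °C compound exposure of 1500 MRC5 cells/well. Data normalized to DMSO (basal) and 100 uM tamoxifen (100% inhibition); AC50 from standard Hill equation.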

[3] = Cellular Toxicity (caspase-3) HepG2 (AID 654); conditions: HepG2 caspase-3 activation, luminescence; series mostly up to 92.2 µM;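 also: cells exposed to compound for 16 hours before reading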
In short: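 Caspase 3/7 activation is measured as a luminescence increase (aminoluciferin substrate) after 16 h compound exposure of human hepatocarcinoma HepG2 cells. AC50 values are Hill fits, scaled between DMSO baseline and 100 uM tamoxifen stimulation.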

[4] = Cellular Toxicity (caspase-3) Jurkat (AID 655); conditions: Jurkat caspase-3 activation, luminescence; caspase-3 activation: at 92.2 µM (top of the series), DMSO = 0%, tamoxifen = 100%;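 also: cells exposed to compound for 16 h at 37 °C before reading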
In short: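 Jurkat cells (5000/well) in complete medium were treated with compounds for 16 hr at 37 °C, then Caspase-Glo 3/7 luminescence was read after 20 min at room temperature. Data normalized to DMSO (basal) and 100 uM tamoxifen (100%); AC50 from Hill fit.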

[5] = Cellular Toxicity (caspase-3) SHSY5Y (AID 657); conditions: SH-SY5Y caspase-3 activation; series mostly up to 91.7 µM
In short: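 SH-SY5Y human neuroblastoma cells (1500/well) were treated with compounds for 16 h at 37 °C, then Caspase-Glo 3/7 luminescence was read after 1 h at room temperature. Data normalized to DMSO and 10 uM staurosporine; AC50 from Hill fits.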

[6] = Cellular Toxicity (caspase-3) BJ (AID 658); conditions: BJ fibroblasts, luminescence; Potency: caspase-3 activation; series mostly up to 91.7 µM
In short: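 qHTS, BJ fibroblasts, 1000 cells/well; 5 hr preincubation, 16 hr compound, 37 °C; Caspase-Glo 3/7 reagent, 1 hr RT; luminescence. DMSO = 0%, 10 uM staurosporine = 100%. Hill-equation AC50.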

[7] = Cellular Toxicity (caspase-3) MRC-5 (AID 659); conditions: MRC-5 cells, luminescence, normalized: DMSO 0%, 10 µM staurosporine 100%; series mostly up to 91.7 µM
In short: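 MRC-5 fibroblasts, 1500/well; 16 h cpd, 37 °C; Caspase-Glo 3/7, 1 h RT; lumi read. Norm: DMSO = 0%, 10 uM staurosporine = 100%. Hill-fit AC50 from qHTS conc-response.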

[8] = Cellular Toxicity (caspase-3) Mesangial (AID 660); conditions: mesangial cells, normalized: DMSO 0%, 100 µM tamoxifen 100%; series mostly up to 91.7 µM;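 also: combined caspase 3 and 7 activity read by Caspase-Glo luminescence; cells exposed to compound for 16 h before the caspase read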
In short: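 Caspase 3/7 activation measured by Caspase-Glo 3/7 luminescence (20 min, room temperature) following 16 h exposure of mesangial cells (1000/well); AC50 from Hill-equation fit, normalized to DMSO and 100 uM tamoxifen.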

[9] = Cellular Toxicity (caspase-3) SK-N-SH (AID 661); conditions: SK-N-SH caspase-3 activation, qHTS, DMSO as zero, staurosporine as full; series mostly up to 91.7 µM
In short: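 Caspase 3/7 activation was read by luminogenic substrate cleavage after 16 hour treatment of SK-N-SH cells. Signal was scaled between DMSO and 10 uM staurosporine, and concentration-response data were fitted with the Hill equation for AC50.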

[10] = Cellular Toxicity (caspase-3) Hek293 (AID 664); conditions: HEK293 caspase-3 activation, DMSO = 0%, 100 µM tamoxifen = 100%; at 92.2 µM (top of the series);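 also: cells exposed to compound for 16 h at 37 °C before readout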
In short: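 Concentration-response qHTS: caspase 3/7 activation measured by luminescent aminoluciferin substrate cleavage after 16 h compound exposure of Hek 293 cells. AC50 from Hill equation, with DMSO as basal and 100 uM tamoxifen as 100%.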

[11] = Cellular Toxicity (caspase-3) Renal Proximal Tubule (AID 667); conditions: renal proximal tubule cells, primary cells freshly taken from rat; Potency: caspase-3 activation; series mostly up to 91.7 µM;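 also: cells exposed to compound for 16 hours at 37 °C before detection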
In short: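 Primary rat proximal tubule cells, 1000/well, 5 h plating at 37 °C, then compound 16 h at 37 °C. Caspase-Glo 3/7 reagent, 1 h RT, luminescence. Normalized to DMSO (basal) and 10 uM staurosporine (100%); Hill-fit AC50.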

[12] = MultiTox-Fluor Cytotoxicity Assay - LYMP1-001 - Dead Cells (AID 946); conditions: LYMP1-001 lymphoblastoid cells, dead-cell protease fluorescence; series mostly up to 92.2 µM
In short: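 Seed 2500 LYMP1-001 cells/well, incubate 5 hr at 37 C; add compound, 16 hr at 37 C; add MultiTox-Fluor reagent, 60 min RT; read dead-cell fluorescence Ex/Em=485/520. Normalize to DMSO and 15 uM tetraoctylammonium bromide.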

[13] = Cell Viability - LYMP1-002 - Assay at 16 hr (AID 948); conditions: LYMP1-002 lymphoblastoid cell viability; series mostly up to 92.2 µM
In short: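 Human lymphoblastoid cells (LYMP1-002), 2500/well, were preincubated 5 hr at 37 C, then exposed to compounds for 16 hr at 37 C in complete medium. Cellular ATP was read by CellTiter-Glo luminescence after 30 min at room temperature; AC50 from Hill fits.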

[14] = MultiTox-Fluor Cytotoxicity Assay - LYMP1-002 - Live Cells (AID 955); conditions: LYMP1-002 lymphoblastoid live-cell protease fluorescence viability; series mostly up to 46.1 µM
In short: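 After 16 h compound exposure at 37 C, live LYMP1-002 lymphoblastoid cells (2500/well) were quantified by cleavage of cell-permeant GF-AFC substrate, read at 405/510 nm after 60 min. Concentration-response fitted with Hill equation for AC50.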

[15] = Cell Viability - LYMP1-003 - Assay at 24 hr (AID 963); conditions: LYMP1-003 lymphoblastoid cell viability; series mostly up to 92.2 µM
In short: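 Concentration-response qHTS: ATP loss measured by CellTiter-Glo luminescence after 24 h compound exposure at 37 C. Cells were LYMP1-003 human lymphoblastoid, 2500 per well. AC50 derived via standard Hill equation modeling.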

[16] = Cell Viability - LYMP2-026 (AID 989); conditions: LYMP2-026 lymphoblastoid cell viability, qHTS; series mostly up to 92.2 µM; also: nearly all actives have a fitted effect of over 50% in size
In short: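 Cytotoxicity read as ATP-dependent luminescence (CellTiter-Glo, 30 min room temperature) after 24 h compound treatment at 37 C. LYMP2-026 lymphoblastoid line seeded at 2500 cells/well; AC50 derived by standard Hill equation.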

[17] = Cell Viability - LYMP1-002 - Assay at 24 hr (AID 993); conditions: LYMP1-002 lymphoblastoid cells viability; series mostly up to 92.2 µM
In short: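 qHTS cytotoxicity at 24 h: CellTiter-Glo ATP luminescence in lymphoblastoid line LYMP1-002 incubated with compound at 37 °C. Concentration-response modeled with the Hill equation for AC50; tetraoctylammonium bromide served as positive control.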

[18] = qHTS Assay for Identification of Small Molecule Inducers of Hypoxia Response (AID 2120; active = well fitted curve in the direction sought with a large enough effect in the signal ratio, with a control signal flat, not every such curve was filed as active; the % refers to the signal ratio); conditions: hypoxia response reporter cells, beta-lactamase ratio readout; series mostly up to 104 µM
In short: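 Reporter induction read as the CCF4 blue/green (460nm/530nm) emission ratio after 2.5 h dye loading at room temperature. ME-180 HRE-beta-lactamase cells received titrated compounds for 17 h at 37 degrees Celsius; AC50 values derived.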

[19] = molecular target: Peroxisome proliferator-activated receptor alpha (Homo sapiens) (UniProt Q07869); test: qHTS assay for small molecule agonists of the peroxisome proliferator-activated receptor alpha (PPARalpha) signaling pathway (AID 651778); conditions: PathHunter PPARalpha complementation, chemiluminescence, 6 h; max response: active compounds read high
In short: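 Enzyme-fragment complementation assay in which ligand-bound PPARalpha translocates and forms an active enzyme that generates chemiluminescence. Cells were plated overnight, exposed to compound for 6 hr at 37 C, and then given detection reagent for 60 min at room temperature.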

[20] = qHTS assay for cell viability of the p53RE-bla HCT-116 cell line (AID 743292); conditions: p53RE-bla HCT-116 viability, ATP luminescence, 16 h; series mostly up to 95 µM; also: nearly all actives have a fitted effect of over 55% in size
In short: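 After plating at 4,000 cells per well and a 5 h rest at 37 C, HCT-116 cells carrying p53RE-bla received test chemicals in DMSO. Sixteen hours later at 37 C, CellTiter-Glo was added and luminescence recorded following 30 min at room temperature.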

Chain of Peroxisome proliferator-activated receptor alpha (Homo sapiens) (Q07869 whole entry, looked up, the tested form may be a part): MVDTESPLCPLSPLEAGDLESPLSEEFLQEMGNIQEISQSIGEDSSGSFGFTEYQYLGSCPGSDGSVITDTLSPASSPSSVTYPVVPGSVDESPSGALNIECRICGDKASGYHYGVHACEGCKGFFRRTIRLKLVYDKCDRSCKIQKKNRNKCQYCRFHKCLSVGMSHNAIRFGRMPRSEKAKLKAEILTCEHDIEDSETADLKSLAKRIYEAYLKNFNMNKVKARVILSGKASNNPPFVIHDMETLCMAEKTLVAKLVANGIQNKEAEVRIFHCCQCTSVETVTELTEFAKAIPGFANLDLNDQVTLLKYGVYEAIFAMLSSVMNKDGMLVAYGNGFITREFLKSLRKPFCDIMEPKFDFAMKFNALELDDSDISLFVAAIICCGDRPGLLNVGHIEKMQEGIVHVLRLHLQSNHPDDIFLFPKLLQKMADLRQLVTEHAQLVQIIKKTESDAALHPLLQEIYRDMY

Compound: CC(C)S
- Potency [1]: > 92 µM
- Potency [2]: > 92 µM
- Potency [3]: inactive
- Potency [4]: inactive
- Potency [5]: inactive
- Potency [6]: inactive
- outcome [7]: inactive
- outcome [8]: inactive
- outcome [9]: inactive
- caspase-3 activation [10]: 0.604%
- Potency [11]: inactive
- Potency [12]: inactive
- Potency [13]: inactive
- outcome [14]: inactive
- Potency [15]: inactive
- Potency [16]: inactive
- Potency [17]: inactive
- Potency [18]: inactive
- max response [19]: -0.0008%
- Potency [20]: inactive

Compound: Oc1c(Cl)cc(Cl)c(Cl)c1Cl
- Potency [1]: > 92 µM
- Potency [2]: > 92 µM
- Potency [3]: inactive
- caspase-3 activation [4]: 91.2% (active)
- Potency [5]: inactive
- Potency [6]: inactive
- outcome [7]: inactive
- outcome [8]: inactive
- outcome [9]: inactive
- caspase-3 activation [10]: 1.49%
- Potency [11]: inactive
- Potency [12]: inactive
- Potency [13]: inactive
- outcome [14]: inactive
- Potency [15]: inactive
- Potency [16]: inactive
- Potency [17]: inactive
- Potency [18]: inactive
- max response [19]: 4.27%
- Potency [20]: inactive

Compound: Brc1cc(Br)c(Oc2cc(Br)c(Br)cc2Br)cc1Br
- Potency [1]: > 92 µM
- Potency [2]: > 92 µM
- Potency [3]: inactive
- Potency [4]: inactive
- Potency [5]: inactive
- Potency [6]: inactive
- outcome [7]: inactive
- outcome [8]: inactive
- outcome [9]: inactive
- caspase-3 activation [10]: 0.345%
- Potency [11]: inactive
- Potency [12]: inactive
- Potency [13]: inactive
- outcome [14]: inactive
- Potency [15]: inactive
- Potency [16]: inactive
- Potency [17]: inactive
- Potency [18]: inactive
- max response [19]: -1.94%
- Potency [20]: inactive

Compound: C=C(C#N)C(=O)OCC
- Potency [1]: > 92 µM
- Potency [2]: > 92 µM
- Potency [3]: inactive
- Potency [4]: inactive
- Potency [5]: inactive
- Potency [6]: inactive
- outcome [7]: inactive
- outcome [8]: inactive
- outcome [9]: inactive
- caspase-3 activation [10]: -3.19%
- Potency [11]: inactive
- Potency [12]: inactive
- Potency [13]: inactive
- outcome [14]: inactive
- Potency [15]: inactive
- Potency [16]: inactive
- Potency [17]: inactive
- Potency [18]: inactive
- max response [19]: -1.15%
- Potency [20]: inactive

Compound: CCCCC(CC)COC(=O)COc1ccc(Cl)cc1Cl (stereo not given)
- Potency [1]: > 92 µM
- Potency [2]: > 92 µM
- Potency [3]: inactive
- Potency [4]: inactive
- Potency [5]: inactive
- Potency [6]: inactive
- outcome [7]: inactive
- outcome [8]: inactive
- outcome [9]: inactive
- caspase-3 activation [10]: 1.58%
- Potency [11]: inactive
- Potency [12]: inactive
- Potency [13]: inactive
- outcome [14]: inactive
- Potency [15]: inactive
- Potency [16]: inactive
- Potency [17]: inactive
- Potency [18]: inactive
- max response [19]: -1.4% and -1.03%
- Potency [20]: inactive

Compound: CCCCCCN
- Potency [1]: > 92 µM
- Potency [2]: > 92 µM
- Potency [3]: inactive
- Potency [4]: inactive
- Potency [5]: inactive
- Potency [6]: inactive
- outcome [7]: inactive
- outcome [8]: inactive
- outcome [9]: inactive
- caspase-3 activation [10]: 1.72%
- Potency [11]: inactive
- Potency [12]: inactive
- Potency [13]: inactive
- outcome [14]: inactive
- Potency [15]: inactive
- Potency [16]: inactive
- Potency [17]: inactive
- Potency [18]: inactive
- max response [19]: 1.86%
- Potency [20]: inactive
